HP1b chromo inh = HTS for Inhibitors of HP1-beta Chromodomain Interactions with Methylated Histone Tails; Chromobox protein homolog 1 (Homo sapiens), P83916; AlphaScreen HP1-beta / biotin-H3K9me3 peptide binding; Potency, µM (series often up to 114 µM), hits mostly inhibitors; hit rate 0.56% among 390,000; also: nearly all actives have a fitted effect of over 70% in size
Target sequence (P83916 whole entry, looked up): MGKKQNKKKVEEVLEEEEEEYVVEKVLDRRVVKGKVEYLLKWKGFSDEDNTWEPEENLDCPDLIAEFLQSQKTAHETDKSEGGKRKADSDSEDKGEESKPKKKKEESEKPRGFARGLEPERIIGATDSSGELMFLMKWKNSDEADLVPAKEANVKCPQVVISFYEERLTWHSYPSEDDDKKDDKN
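AlphaScreen: HP1-beta (50 nM) preformed 30 min with biotin-H3(1-18)K9me3 peptide (50 nM) in PBS pH 7.4, 0.01% Tween-20. Compound added for 30 min at RT, then streptavidin donor/nickel chelate acceptor beads (10 ug/mL) for 30 min.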
GLS inhibitor = qHTS for Inhibitors of Glutaminase (GLS); Glutaminase kidney isoform, mitochondrial (Homo sapiens), O94925; GLS enzymatic activity, qHTS titration; Potency, µM (titrated, usually from 45.5 µM), actives largely listed as inhibitors; hit rate 0.21% among 410,000; AID 624170, 2012
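Enzyme dispensed in phosphate buffer (45 mM, pH 8.2, 0.02% Tween-20), compounds pinned in, then 1 mM L-glutamine solution and the glutamate oxidase–HRP–Amplex Red mix added; fluorescence read immediately and again after 30 min at room temperature.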
JMJD2A Tudor = qHTS Assay for Inhibitors of JMJD2A-Tudor Domain. Lysine-specific demethylase 4A (Homo sapiens), O75164. AlphaScreen JMJD2A-Tudor / H3K4me3 peptide binding. Potency, µM (highest dose often 114 µM), usual class: inhibitors. hit rate 4.4% among 390,000. AID 504339, 2011; also: nearly all actives have a fitted effect of over 50% in size
G9a block = qHTS Assay for Inhibitors of Histone Lysine Methyltransferase G9a | Histone-lysine N-methyltransferase EHMT2 (Homo sapiens), Q96KQ7 | G9a H3K9 monomethylation, AlphaScreen, 2 h | Potency, µM (doses to about 102 µM), actives largely listed as inhibitors | hit rate 8.8% among 350,000; also: nearly all actives have a fitted effect of over 75% in size
Target sequence (Q96KQ7 913-1193 limits assumed): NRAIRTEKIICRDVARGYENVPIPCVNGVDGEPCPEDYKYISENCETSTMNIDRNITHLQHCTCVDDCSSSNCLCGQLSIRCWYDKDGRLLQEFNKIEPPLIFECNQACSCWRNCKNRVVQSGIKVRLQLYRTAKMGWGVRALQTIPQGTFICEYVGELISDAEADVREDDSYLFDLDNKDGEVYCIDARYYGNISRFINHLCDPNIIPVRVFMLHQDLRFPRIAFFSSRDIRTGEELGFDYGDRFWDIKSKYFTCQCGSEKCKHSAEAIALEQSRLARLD
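Enzyme 20 nM + cpd, 15 min RT; add b-H3K9 pep 500 nM / SAM 20 uM; 2 h RT; anti-H3K9me1 Ab 0.5 ug/mL + SA donor / anti-rabbit acceptor beads 20 ug/mL each, 10 min; AlphaScreen read.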
BAZ2B inh = qHTS Assay for Inhibitors of BAZ2B; Bromodomain adjacent to zinc finger domain protein 2B (Homo sapiens), Q9UIF8; AlphaScreen BAZ2B-H3K14Ac peptide displacement; Potency, µM (series often up to 114 µM), actives largely listed as inhibitors; hit rate 4.4% among 360,000; AID 504333, 2011; also: nearly all actives have a fitted effect of over 60% in size
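Inhibition is scored as reduced AlphaScreen emission. The BAZ2B/b-H3(5-23)K14Ac complex (50 nM each) in PBS pH 7.4, 0.01% Tween-20 meets compound (up to 110 uM) for 30 min at RT before bead addition.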
Each line names hits and unclear results; the compound was inactive in the other large screens; ! = a repeat was not active. Most compounds without a hit are left out; they make up all but 10% or so of the library. Calls follow the shape of the dose curve; as a rule, active = well fitted curve in the direction sought with a large enough effect; inconclusive = small, poorly fitted or top-dose-only effect, or another doubt; inactive = no such curve, though single readings can be large; an effect the other way counts as inactive or inconclusive.

O=C(CN1CCN(c2ccccc2O)CC1)NC(c1ccccc1)c1ccccc1	JMJD2A Tudor inconclusive
O=C(/C=C/c1ccccc1Cl)Nc1ccncc1	G9a block 50.1µM
O=[N+]([O-])c1ccc(CN2CCCCCC2)cc1	G9a block inconclusive
CCOC(=O)CSc1nc2ccc(NC(C)=O)cc2s1	none
CSc1n[nH]c(=O)n1-c1cccc(Cl)c1	none
CCC1(C)CC(=O)N(c2ccc(C(=O)O)c(O)c2)C1=O (stereo not given)	G9a block 50.1µM
O=C(Cn1c(=O)oc2ccccc21)NCc1ccccc1Cl	none
Cc1nnsc1C(=O)NNc1ccc(C(C)C)cc1	G9a block 8.9µM
O=C1Nc2cc(C(F)(F)F)ccc2N2CCCCC12 (stereo not given)	G9a block 50µM
COc1ccc(Br)cc1CNC(=O)c1cc2n(n1)CCCN(Cc1ccc(C)cc1)C2=O	none
C=CCn1c(-c2ccc3ncccc3c2)n[nH]c1=S	JMJD2A Tudor 7.1µM, G9a block 7.9µM
Cc1nc2ccc(NC(=S)N3CCN(c4ccccn4)CC3)cc2nc1C	none
O=C(CSc1nnc(-c2ccco2)o1)NCCc1ccccc1	none
Cc1ccc(N2C(=O)C(F)(F)C2c2ccccc2)cc1 (stereo not given)	none
CCOC(=O)c1c(-c2ccccc2)oc2ccc(O)c(CN(C)C)c12	G9a block inconclusive
COc1ccc(S(=O)(=O)NC(Cc2cnc[nH]2)C(=O)O)cc1 (stereo not given)	JMJD2A Tudor 12.6µM, G9a block inconclusive
CCn1nc(NC(=O)c2ccco2)c2cc3ccccc3nc21	G9a block 7.94µM
NS(=O)(=O)c1ccc(Nc2nc3ccccc3nc2NS(=O)(=O)c2cccc([N+](=O)[O-])c2)cc1	JMJD2A Tudor inconclusive, G9a block 32µM, BAZ2B inh inconclusive
COCCN(C(C)=O)c1nnc(-c2cnccn2)s1	none
Cc1ccc(OCc2cc(C(=O)NC3CCc4ccccc43)no2)cn1 (stereo not given)	G9a block inconclusive
O=C1NN(c2ccccc2)C(=O)/C1=C\c1ccc2c(c1)OCO2	JMJD2A Tudor inconclusive, G9a block 50µM
COc1ccc(C2CC(c3ccccc3)Oc3cc(C)cc(C)c32)cc1 (stereo not given)	none (no result: GLS inhibitor, G9a block, BAZ2B inh)
CC1CCCN(C(=O)c2ccc(-c3ccccc3Cl)o2)C1 (stereo not given)	G9a block 45µM, BAZ2B inh inconclusive
CCOC(=O)CC1C(=O)NCCN1C(=S)Nc1ccccc1 (stereo not given)	none
Cc1nn(CCC(=O)NNC(=S)Nc2cccc(Cl)c2)c(C)c1[N+](=O)[O-]	G9a block 8.9µM
COc1ccc(C2=NS(=O)(=O)N(C)C(C(=O)Nc3ccc(OC)c(OC)c3)=C2)cc1	JMJD2A Tudor inconclusive, G9a block 35µM, BAZ2B inh inconclusive
O=C(O)c1cccc(Nc2nc3ccccc3nc2NS(=O)(=O)c2cccs2)c1	G9a block 44.7µM
Cc1ccccc1NC(=O)/C(C#N)=C/c1ccc(-c2ccc(Cl)c(C(=O)O)c2)o1	none
CCN(CC)S(=O)(=O)c1ccc(N2CCCCC2)c(NC(=O)C2=COCCO2)c1	none
NC(=S)N/N=C1/CCSc2ccc3ccccc3c21	HP1b chromo inh inconclusive, G9a block 45µM, BAZ2B inh 50µM
CCC(=NCc1ccc(Cl)c(Cl)c1)c1nc(-c2ccco2)oc1O	HP1b chromo inh inconclusive, JMJD2A Tudor inconclusive, G9a block 44.7µM, BAZ2B inh 12.6µM
COc1ccc(/C(C)=N/NC(=O)c2cccc(S(=O)(=O)N3CCCC3)c2)c(O)c1	JMJD2A Tudor inconclusive, BAZ2B inh 2.8µM
CC(=NNC(=O)c1cccc(S(=O)(=O)N2CCOCC2)c1)c1ccccc1	none (no result: G9a block, BAZ2B inh)
CNc1ccc(Cl)cc1S(=O)(=O)c1ccccc1[N+](=O)[O-]	none (no result: HP1b chromo inh, JMJD2A Tudor, G9a block, BAZ2B inh)
Cc1ccc(NC(=S)N2CCn3cccc3C2c2cccnc2)cc1 (stereo not given)	JMJD2A Tudor inconclusive, G9a block 44.7µM, BAZ2B inh inconclusive

Screens deposited in PubChem BioAssay by National Center for Advancing Translational Sciences (NCATS).
